Compound activity as filed in PubChem.
Most compounds without a hit are left out; they make up all but 7.5% or so of the library.
NPC1 prom act: qHTS Assay for NPC1 Promoter Activators; Huh7 NPC1 promoter luciferase reporter, 24 h; Potency, µM (doses to about 9.22 µM), without a hit: at the top dose activation, hits mostly activators; 320,000 tested, 2.4% active; also: % of control where 0% means no effect; nearly all actives have a fitted effect of over 60% in size
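Luminescence read-out of NPC1 promoter-driven luciferase in stably transfected Huh7 cells; compounds delivered in DMSO and left 24 h at 37C, 5% CO2, qHTS titration format.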
ELG1 genotoxic: qHTS screen for small molecules that induce genotoxicity in human embryonic kidney (HEK293T) cells expressing luciferase-tagged ELG1; HEK293T ELG1-luciferase reporter, luminescence, 16 h; Potency, µM (titrated, usually from 46 µM), for the others: at the highest dose activity change, positive = activation, actives largely listed as activators; 330,000 tested, 1.3% active; AID 504466, 2011; also: % of control where 0% means no effect; nearly all actives have a fitted effect of over 60% in size
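Quantitative HTS format in 1536-well plates. HEK293T ELG1-luciferase reporter cells receive test compound and are incubated 16 hr at 37 °C, 5% CO2; ONE-Glo added, 30 min room temperature, then luminescence read.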
Rab9 prom act: qHTS Assay for Rab9 Promoter Activators | 320,000 tested, 2.8% active | Potency, µM (doses to about 9.22 µM), for inactives: at the highest dose activation, negative = inhibition, hits mostly activators | AID 485297, 2010 | Huh7 Rab9 promoter-luciferase reporter, luminescence, 24 h; also: % of control where 0% means no effect; nearly all actives have a fitted effect of over 60% in size
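Quantitative HTS format; Huh7 Rab9-luciferase reporter cells (1500/well) receive compound 2 h post-plating, incubate 24 h at 37 °C, then get luciferase reagent for 10 min before luminescence reading.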
SMN2 splice up: qHTS Assay for Enhancers of SMN2 Splice Variant Expression; HEK293 SMN2-luciferase splicing reporter, luminescence, 30-36 h; Potency, µM (top dose mostly 46.1 µM), inactives show at the highest dose activity change, positive = activation, actives largely listed as activators; 210,000 tested, 2.8% active; also: % of control where 0% means no effect; nearly all actives have a fitted effect of over 55% in size
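qHTS luciferase splicing reporter: luminescence rises when SMN2 exon 7 is included in transfected HEK293 cells. Compound exposure lasted 30-36 h at 37C, with 4.5 mM final sodium butyrate as control, followed by a ONE-Glo read.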
FLuc counter: qHTS profiling assay for firefly luciferase inhibitor/activator using purifed enzyme and Km concentrations of substrates (counterscreen for miR-21 project); purified FLuc, Km substrates, luminescence inhibition; Potency, µM (series often up to 57.5 µM), without a hit: at the top dose activity change, negative = inhibition, most hits filed as inhibitors; Luciferin 4-monooxygenase (Photinus pyralis), P08659; AID 588342, 2011; 360,000 tested, 6.9% active;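 also: plate controls were vehicle for no effect and reference inhibitor for full effect; nearly all actives have a fitted effect of over 55% in size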
Target sequence (P08659 whole entry, looked up): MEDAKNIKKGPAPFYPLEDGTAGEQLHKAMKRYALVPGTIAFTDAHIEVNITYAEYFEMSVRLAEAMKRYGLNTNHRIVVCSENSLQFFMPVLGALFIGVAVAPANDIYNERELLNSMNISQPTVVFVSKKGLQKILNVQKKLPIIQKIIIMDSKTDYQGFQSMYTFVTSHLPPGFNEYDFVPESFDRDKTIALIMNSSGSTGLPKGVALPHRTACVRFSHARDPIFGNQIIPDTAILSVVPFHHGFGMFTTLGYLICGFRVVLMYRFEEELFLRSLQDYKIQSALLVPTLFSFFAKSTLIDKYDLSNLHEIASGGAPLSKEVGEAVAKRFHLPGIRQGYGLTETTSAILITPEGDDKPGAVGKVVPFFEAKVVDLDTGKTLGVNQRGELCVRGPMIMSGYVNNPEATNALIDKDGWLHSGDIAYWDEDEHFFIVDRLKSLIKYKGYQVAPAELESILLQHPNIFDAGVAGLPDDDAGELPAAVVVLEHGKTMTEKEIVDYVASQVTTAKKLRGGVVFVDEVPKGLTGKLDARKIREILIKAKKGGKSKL
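Purified P. pyralis luciferase (10nM final) with 10uM D-luciferin and 10uM ATP (Km levels) in 50mM Tris acetate pH 7.5, 10mM Mg acetate, 0.01% Tween-20, 0.05% BSA; qHTS 6-point titration, ~60 µM downward; luminescence read.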
Luc counter: Counterscreen for Luciferase (Kinase-Glo TM) Inhibition; Luciferin 4-monooxygenase (Photuris pensylvanica), Q27757; 200,000 tested, 0.28% active; Kinase-Glo luciferase, ATP luminescence, 8 min; Potency, µM (titrated, usually from 38.3 µM), for inactives: at the highest dose activity change, negative = inhibition, most hits filed as inhibitors; also: % is scaled to controls: 0 for no effect and ±100 for the full control effect; nearly all actives have a fitted effect of over 60% in size
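Recombinant Kinase-Glo luciferase, 10 uM ATP (linear range), luciferin; imidazole pH 7.2 / KCl / MgCl2 / Tween / BSA buffer; 8 min RT; luminescence.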
Active calls of the source: *; ? = inconclusive; . = no result shown; [ ] = remark or other dose. Calls follow the shape of the dose curve; as a rule, active = well fitted curve in the direction sought with a large enough effect; inconclusive = small, poorly fitted or top-dose-only effect, or another doubt; inactive = no such curve, though single readings can be large; an effect the other way counts as inactive or inconclusive. Potency is read from the fitted curve at half-maximal effect.

SMILES	NPC1 prom act	ELG1 genotoxic	Rab9 prom act	SMN2 splice up	FLuc counter	Luc counter
CCCSC1=NC2(CCN(C(=O)NC3CCCCC3)CC2)N=C1c1ccc(OC)cc1	.	.	.	.	-4%	.
CC1(C)CC(=O)C(N=Nc2cccc([N+](=O)[O-])c2)=C(O)C1	0%	18µM*	20%	.	11µM*	.
Cc1ccc(-c2nc(NC(=O)CSc3ncn[nH]3)ns2)cc1	3%	6%	16%	.	17µM*	.
CCOc1ccc(-c2nnc(NC3=NCCCCC3)o2)cc1	?	2.3µM*	1.6µM*	13µM*	4.8µM*	14%
CCOc1ccccc1OCCCOc1ccc(C)cc1Cl	27%	6%	?	.	11µM*	.
COc1cccc2sc(Nc3nc(-c4ccncc4)cs3)nc12	-30%	6%	-7%	-5%	-15%	0%
CC(C)(C)c1cccc(OCCCSc2ncccn2)c1	-1%	3%	4%	-20%	?	-3%
CCC(=O)N/N=C/c1ccc(OS(=O)(=O)c2ccccc2)cc1	-2%	-2%	0%	?	0%	-1%
COC(=O)CSc1nc2sc3c(c2c(=O)n1-c1ccccc1C)CC(C)(C)OC3	.	.	.	-15%	-2%	.
O=C(CSc1cn(CC(=O)N2CCOCC2)c2ccccc12)N1CCOCC1	2%	1%	0%	.	-2%	.
Cc1ccc(C(=O)Cc2cc3ccccc3oc2=O)c(C)c1	1.4µM*	?	0.79µM*	.	3µM*	.
CC(C)(C)c1ccc(OCC(=O)Nc2cccc(S(=O)(=O)NC3=NCCCCC3)c2)cc1	-1%	0%	-1%	.	11µM*	.
COc1ccc(/C=N\NC(=O)c2nn(C)cc2Cl)cc1CN1CCOCC1	1%	2%	0%	-4%	-10%	-5%
COc1ccccc1OCCCn1c(=O)oc2ccccc21	4%	8%	1%	16%	?	3%
COc1ccc(Cl)cc1NC(=O)Cn1c(=O)n(-c2ccc(C)cc2)c(=O)c2ccc(C(=O)NCc3ccccc3Cl)cc21	.	.	.	6%	-3%	.
Cc1[nH]c2ccccc2c1/C=N/NC(=O)CCC(=O)NCc1ccccc1	-6%	0%	-3%	.	-1%	-3%
Cc1cnc(SCc2ccc(Cl)cc2Cl)[nH]c1=O	-1%	8%	-3%	.	21µM*	.
CCOC(=O)N1CCN(C(=O)CN2C(=O)c3ccccc3S2(=O)=O)CC1	1%	?	16%	.	3%	.
Cc1cc(S(=O)(=O)NCc2ccccc2)ccc1OCC(=O)NCc1ccncc1	2.8µM*	?	3.2µM*	.	15µM*	.
OCCc1ccc(O)c(-n2nc3ccccc3n2)c1	23%	?	26%	.	15µM*	.
COc1ccc(CNC(=O)C(CC(C)C)NS(=O)(=O)c2ccc3c(c2)oc(=O)n3C)cc1 (stereo not given)	.	.	.	8%	3%	.
Fc1ccccc1CSc1ccc(-c2ccco2)nn1	2.2µM*	?	1.6µM*	18µM*	6µM*	-3%
CSc1ccccc1C(=O)NCCSc1ccccc1	11%	?	12%	27%	-18%	-4%
Clc1ccc(/C=C/c2ncc[nH]2)c(Cl)c1	2.8µM*	?	2.8µM*	.	2.4µM*	.
O=C(Cn1cc(SCc2cccc(Cl)c2)c2ccccc21)N1CCOCC1	21%	9%	?	.	19µM*	-30%
SMILES	NPC1 prom act	ELG1 genotoxic	Rab9 prom act	SMN2 splice up	FLuc counter	Luc counter
Fc1ccc(N=c2ssnc2Cl)c(F)c1	-1%	-6%	4%	-7%	19µM*	3%
O=C(Cc1cccs1)N=Nc1c(O)[nH]c2ccccc12	10%	10%	25%	.	?	.
O=C(NNC(=S)NC(=O)c1ccco1)c1ccc(NC(=O)c2ccccc2)cc1	-1%	-6%	-6%	-27%	?	0%
COc1ccc(/C=N/n2c(C)nc3ccccc3c2=O)cc1OC	10%	1%	-3%	.	-5%	.
O=C(/C=C/c1ccco1)Nc1nc(-c2ccccn2)cs1	?	0%	?	?	21µM*	-3%
Cc1ccc(NC(=O)Nc2ccc3nc(N4CCN(C)CC4)cc(C)c3c2)cc1F	.	.	.	.	-2%	.
CC(=O)N1CCc2cc(Br)cc(S(=O)(=O)CCC(=O)N3CCN(c4ccccc4)CC3)c21	.	.	.	-4%	0%	.
Cc1ccc(C(=O)N/N=C/c2ccoc2)cc1C	?	?	?	.	27µM*	.
O=C(O)c1cccc(C(=O)Nc2cccc(NC(=O)C3CCCO3)c2)c1 (stereo not given)	20%	-6%	22%	.	2.1µM*	-7%
Cc1c(O)ccc(C(=O)COc2ccccc2F)c1O	15%	?	5%	-17%	21µM*	0%
COc1ccc(NC(=O)c2cccs2)cc1	?	?	?	18µM*	15µM*	-27%
Cc1ccc(NC(=O)c2ccc(C(=O)c3ccccc3)cc2)nc1	30%	?	28%	.	19µM*	.
CCn1c(C(=O)NCc2ccccc2C)cc2oc3ccccc3c21	.	.	.	?	-11%	.
Cn1cccc1C(=O)OCc1ccc(C(C)(C)C)cc1	-35%	?	?	.	11µM*	.
Cc1nc2ccc(NC(=O)c3cc(Cl)ccn3)cc2s1	0.71µM*	1.3µM*	0.5µM*	.	1.5µM*	.
COc1ccccc1CNC(=O)CCC(=O)N1Cc2ccccc2Oc2ncccc21	.	.	.	.	4%	.
Cc1ccc(NC(=O)c2ccc(OC(=O)CCN3C(=O)c4ccccc4C3=O)cc2)cc1	3.2µM*	?	1.8µM*	14µM*	-19%	-6%
CCOc1ccc(CNC(=O)c2ccc3c(c2)nc2n3CCC(C)C2)cc1OC (stereo not given)	.	.	.	.	-17%	.
CCc1ccc(C(=O)COC(=O)CNC(=O)CNC(=O)Cc2ccccc2)cc1	1%	-1%	-2%	-7%	?	-2%
Oc1ccc(Br)cc1/C=N/N1CCCCC1	?	?	4.5µM*	17%[1.84 µM]	9.5µM*	?
Cc1ccc(-n2[nH]c(C)c(/C=N/NC(=O)c3ccc(O)cc3O)c2=O)cc1	23%	?	4%	.	0.43µM*	.
CCOc1ccc(NC(=O)Cn2c(CCC(=O)O)ccc2-c2ccc(C)cc2)cc1	.	.	.	-9%	-20%	.
Oc1ccc2ccccc2c1C=NCc1ccccc1	-3%	-7%	11%	.	11µM*	.
CC(=O)Oc1c(C)cc(OCC(O)CNC(C)C)c(C)c1C (stereo not given)	.	.	.	.	.	-2%[39.9 µM]
